Experimental data: the supplement of paper PMC6555819

Tests used:
Assay in all cases: PBM binding z-score (relative to random genomic background probes); higher = stronger binding; sequences stand for … in GC…GCGATTGACAGCGTAGAATGAAGG
[1] = tested on: PPARg:RXRa DBDmut IVT, anti-RXR (DBD mutation: RXRa K156A/R161A, NR concentration 270 nM, RXRa partner concentration 90 nM)
Outline: (§1)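 Antibodies against each partner of ligand-free nuclear receptor dimers (one per run) detected binding on custom Agilent 4×180K protein-binding microarrays after 1 h incubation. The double-stranded probes had 34-nt variable regions carrying direct-repeat seeds, single-nucleotide variants, half-site ablations and random human genomic background sequences. Binding z-scores, from regression-normalized fluorescence, use the random background probes as reference.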

[2] = tested on: PPARg:RXRa IVT, anti-PPARg (NR concentration 270 nM, RXRa partner concentration 90 nM)
Outline: as §1

[3] = tested on: PPARg DBDmut:RXRa IVT, anti-PPARg (DBD mutation: PPARg1 K132A/R137A, NR concentration 270 nM, RXRa partner concentration 90 nM)
Outline: as §1

[4] = tested on: PPARg DBDmut IVT, anti-PPARg (DBD mutation: PPARg1 K132A/R137A, NR concentration 270 nM)
Outline: as §1

[5] = tested on: PPARg homodimer (NR concentration 180 nM)
Outline: as §1

[6] = tested on: PXR:RXRa (NR concentration 270 nM, RXRa partner concentration 90 nM)
Outline: as §1

[7] = tested on: PXR homodimer (NR concentration 270 nM)
Outline: as §1

[8] = tested on: RARa:RXR (NR concentration 270 nM, RXRa partner concentration 90 nM)
Outline: as §1

[9] = tested on: RARa homodimer (NR concentration 270 nM)
Outline: as §1

[10] = tested on: RARb:RXRa (NR concentration 270 nM, RXRa partner concentration 90 nM)
Outline: as §1

| Sequence | PBM binding z-score [1] | PBM binding z-score [2] | PBM binding z-score [3] | PBM binding z-score [4] | PBM binding z-score [5] | PBM binding z-score [6] | PBM binding z-score [7] | PBM binding z-score [8] | PBM binding z-score [9] | PBM binding z-score [10] |
| --- | --- | --- | --- | --- | --- | --- | --- | --- | --- | --- |
| TAGCCTAGGTCATGCGGGCCAGTGTAGTGTCGGC | 1.76 | 2.75 | -0.395 | -0.723 | 0.153 | 1.23 | -0.733 | 1.69 | -1.29 | 3.72 |
| ACTAGTTGGTCAGCTGAGGGCACACACAATTCGG | 0.794 | 1.19 | -0.0581 | 0.654 | 0.538 | 2.26 | 0.211 | 1.13 | -0.0752 | 1.73 |
| TAGCCTAGCTCATGCGGGCCAGTATAGTGTCGGC | -0.92 | -0.527 | -0.361 | -0.899 | -1.61 | -1.02 | -0.998 | -1.04 | -0.996 | -1.16 |
| CGTACAAGGTCAAGGTCAGTGAAAGAGACTCGAA | 4.64 | 5.48 | 1.83 | 0.837 | 4.4 | 5.27 | 1.65 | 5.96 | 2.4 | 5.65 |
| CCTATTAGTAGACCATAAGGGCAACCGAAGCTCG | 1.88 | 1.11 | 0.0545 | 0.0708 | 1.4 | 0.71 | 0.501 | 0.768 | 1.33 | 1.25 |
| CGTCAAAGTTCAACTAAGGTAACGTAAAGCACGC | 0.3 | 2.33 | 1.23 | 0.815 | 2.8 | 5.69 | 3.56 | 4.67 | 2.05 | 5.43 |
| CAAACTAGGTCACCGGAAGGTTAAAGTCCGCATG | 8.22 | 9.06 | 2.44 | 1.44 | 3.7 | 3.98 | 0.858 | 5.18 | 0.971 | 4.78 |
| GCAGACAGGTGAAACGCAGGTAACTCCGGGTGGC | 0.8 | 0.556 | 0.467 | -0.826 | -0.848 | -0.493 | -0.692 | 0.064 | -0.954 | 0.484 |
| ACTAGCAGGCCAAGTTTGGGTCTCTCAAACAAAG | 0.491 | 0.0697 | -1.53 | -0.788 | -1.17 | -0.733 | -0.734 | -0.606 | -1.44 | 0.382 |
| CGTTACGGGTCAAGGTTATAGCACGGGTGGTACG | 2.15 | 3.69 | 0.343 | -0.183 | 1.78 | 3.44 | 0.111 | 3.92 | 0.367 | 4.29 |
| CGCCCAAGGTCAGAGAGGTCAGTGAATGCCGAGT | 2.95 | 2.94 | -0.485 | -0.732 | 3.98 | 5.86 | 11.8 | 5.47 | 3.01 | 5.09 |
| CATCGGAGGACAACAGGAGGTCAGAGCTGCCAGA | 0.575 | 1.3 | -0.47 | -0.762 | 1.51 | 2.23 | 0.834 | 2.69 | 0.396 | 3.08 |
| ATATGTAGGTTAAGGGTCATACAGGTTGGTTCGC | 7.57 | 7.96 | 4.09 | 2.15 | 4.5 | 5.37 | 1.88 | 6.2 | 2.6 | 3.76 |
| TCATATAGGTAAAAGGTGTAAGTCGGTGTGGTAA | 4.99 | 3.58 | 1.13 | 0.898 | 1.04 | 0.588 | 0.592 | 0.719 | 0.894 | 0.49 |
| ATATGTAGGTTAGATGGGGTCATTCAGACTAGGC | 6.56 | 6.05 | 2.97 | 2.15 | 2.79 | 6.56 | 4.01 | 6.01 | 1.98 | 2.93 |
| TCATATAGGTAAATGCTAGGTGCAAGTCCGATCT | 3.77 | 1.96 | 1.24 | 0.918 | 0.912 | 0.511 | 0.449 | 0.897 | 0.586 | 0.263 |
| TAGCCTAGGTCATGCGGGCTAGTATAGTGTCGGC | 1.62 | 2.81 | -0.158 | -0.27 | 0.331 | 1.07 | -0.632 | 1.97 | -0.868 | 3.86 |
| ACAGACAGGTGAGGGAAGGTAACTCAGCTGGACG | 0.476 | 0.747 | 0.431 | -0.614 | -0.102 | -0.00447 | -0.0527 | 0.343 | -0.347 | 0.622 |
| CCTCGGAGGACAGAAGGTTAGAGCTGTCCGCTTT | -0.501 | -0.792 | -1.88 | -2.87 | -0.233 | -0.354 | -0.764 | 0.0468 | -1.07 | 1.12 |
